We go through 27 molecules from PubChem BioAssay (EPA / NIEHS).

A word on the AC50: it is the concentration at which the activity in the assay is half-maximal.

Active and inactive are the calls of the source. The calls were made as follows: active = hit-call score of the fitted dose curve at least 0.9, where 1 is the maximum; inactive = score below 0.9.

This experiment can be described thus: CCTE_Shafer_MEA_acute_cross_correlation_HWHM: CCTE's Neural Acute Assay for Cross Correlation at Half Width at Half Maximum, Shafer Lab (AID 2284026). Here is the method:
CCTE_Shafer_MEA_acute assay is conducted using Axion Biosystems 48 well microelectrode array (MEA) plates and Maestro recording system. Each well of the MEA plate contains a grid of 16 microelectrodes embedded in the culture surface. Electrically active cells, such as neurons, can be cultured over the electrodes, and electrical activity in these cells can be recorded extracellularly. The spontaneous firing of neurons is captured from each electrode on a microsecond timescale providing both temporally and spatially precise data. […] The CCTE_Shafer_MEA_acute assay uses primary cultures of rat cortical neurons. As these cultures mature over time, neural networks develop functional activity and form cohesive networks in which electrical activity can be highly coordinated. Baseline 40-minute recordings are made on days post-plating 13 or 15, followed by a secondary 40-minute recording after chemical exposure.CCTE_Shafer_MEA_acute_cross_correlation_HWHM is a component of the CCTE_Shafer_MEA_acute assay. It measures the distance along the x-axis (phase lag) from the left half maximum height to the center of the cross-correlogram of action potential firing during a recording in a microelectrode array (MEA) using Axion Biosystems Maestro 768 channel amplifier with the AxIS adaptive spike detector. Smaller values indicate a narrower correlogram (greater synchrony). The recordings before and after chemical treatment are used to calculate a percent change in the half width at half maximum of the cross-correlogram in each well.Data from the assay component CCTE_Shafer_MEA_acute_cross_correlation_HWHM was analyzed into 1 assay endpoint. This assay endpoint, CCTE_Shafer_MEA_acute_cross_correlation_HWHM, was analyzed in the negative analysis fitting direction relative to DMSO as the negative control and baseline of activity. Using a type of functional reporter, gain or loss-of-signal activity can be used to understand electrical activity.
Spontaneous activity in the cortical cultures was recorded using an Axion Biosystems Maestro 768 channel amplifier and Axion Integrated Studios (AxIS) v1.8 (or later) software. The amplifier recorded from all channels simultaneously (gain = 1200 x; sampling rate = 12.5 kHz/channel): raw signals were filtered with a Butterworth band-pass filter (300-5000 Hz), which filters out slower local field potentials leaving only fast potentials, i.e., "spikes", arising from extracellular currents associated with action potentials (Pine 2006; Wheeler and Nam 2011). On-line spike detection of filtered signals was conducted with the AxIS adaptive spike detector, using a threshold of 8x the root mean squared (rms) noise on each channel. Any electrodes with rms noise levels greater than 5 uV were grounded (e.g., no data were recorded). Once grounded, an electrode was grounded for the duration of the experiment. All recordings were conducted at 37 C. Wells were deemed usable if on the day of the exposure >/= 10 electrodes were active (defined as >/= 5 spikes/min). On DIV 13 or 15, a minimum of three wells from one cortical culture preparation were treated with each compound (0.03-40 uM). Prior to recording baseline activity, each mwMEA plate was placed in the Maestro at 37 C and allowed to sit for 20 min while firing rates stabilized. Baseline activity (40 min) was recorded before the addition of each compound. An additional 40 min of spontaneous activity was recorded in the presence of each compound. Changes in network parameters relative to baseline were assessed following compound treatment.
`CC(=O)C(C)=CC1C(C)=CCCC1(C)C` (configuration not stated): the call was inactive. For the molecule `Cc1ccc(C)c(O)c1C`, the AC50 is 33.9 µM (active). `C[Si]1(C)O[Si](C)(C)O[Si](C)(C)O[Si](C)(C)O1`: the result was inactive.

`CNCc1cc(F)ccc1Oc1ccc(Cl)c(Cl)c1`: the molecule was classed as inactive. Consider `Cc1ccc2ncccc2c1`, for which the molecule was called inactive.

For `CN1CCCC1=O`, the outcome was inactive. Turning to `c1cc(-c2ccncc2)ccn1`, the molecule was called inactive. `CCCCCCCCCCCCCCCCCC(=O)O`: the molecule was called inactive. As to `NS(=O)(=O)c1cc2c(cc1Cl)NCNS2(=O)=O`, the molecule was called inactive. Take `CCOC(=O)C(C)(C)Oc1ccc(Cl)cc1`: the molecule was classed as inactive.

Regarding `CCCCCCCCCCO`, the AC50 is 20 µM (active). In the case of `Nc1ccccc1N`, the outcome was inactive. As to `Nc1nc(N)c2nc(CNc3ccc(C(=O)N[C@@H](CCC(=O)O)C(=O)O)cc3)cnc2n1`, the molecule was classed as inactive.

Consider `C=CCc1ccc(O)c(OC)c1`, for which the outcome was inactive.

In the case of `COc1ccc2c(c1)c(CC(=O)O)c(C)n2C(=O)c1ccc(Cl)cc1`, the call was inactive. `Cc1ccc(C(C)C)c(O)c1`: the call was inactive.

With `CC(C)(C)c1cc(O)c(C(C)(C)C)cc1O`, the AC50 is 31.7 µM (active). On to `Clc1cc(Cl)c(Cl)cc1Cl`, for which the result was inactive. The same measure, in the same setting: for `FC(F)(F)C(F)(F)C(F)(F)C(F)(F)C(F)(F)C(F)(F)CCI` the value was “inactive”; for `COc1ccc(S(=O)(=O)N2C(=O)[C@@](c3ccccc3OC)(N3C[C@H](O)C[C@H]3C(=O)N(C)C)c3cc(Cl)ccc32)c(OC)c1`, “inactive”.

As for `Nc1ccc2c(c1)C(=O)c1ccccc1C2=O`, the molecule was classed as inactive. As to `NCC1(Cc2noc(=O)[nH]2)CCCCC1`, the molecule was classed as inactive. Same read-out and setting: with `CN[C@H]1CC[C@@H](c2ccc(Cl)c(Cl)c2)c2ccc(S(N)(=O)=O)cc21` the entry was “inactive”; with `C=CCOC(=O)c1ccccc1C(=O)OCC=C`, “inactive”. With `O=C(O)CCCCC(=O)O`, the outcome was inactive.

As to `CC(=O)Oc1ccccc1C(=O)O`, the call was inactive. In the case of `CCCc1cc(=O)[nH]c(=S)[nH]1`, the molecule was classed as inactive.
